MCF10A rerep – A quantitative high throughput screen for small molecules that induce DNA re-replication in MCF 10a normal breast cells; AID 624296, 2012; MCF 10A DNA re-replication, Hoechst nuclear intensity, 48 h; Potency, µM (doses to about 46.1 µM), most hits filed as activators; 350,000 tested, 2.9% active; further: nearly all actives have a fitted effect of over 50% in size
KB-3-1 tox – qHTS assay for MDR1-selective chemotherapeutics: Primary screen using the parental adenocarcinoma cell KB-3-1 | KB-3-1 viability, CellTiter-Glo ATP luminescence, 72 h | Potency, µM (doses to about 46.1 µM), usual class: cytotoxic | 400,000 tested, 1.4% active | AID 1347075, 2019; further: nearly all actives have a fitted effect of over 60% in size
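Cells are dispensed, compounds pinned in, plates held at 37 °C for 72 h, then CellTiter-Glo is added and luminescence read after 10 minutes. Cell line: parental KB-3-1 in phenol-red-free DMEM, 10% FBS.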
KB-V1 MDR tox – qHTS assay for MDR1-selective chemotherapeutics: Primary screen using the drug-selected MDR subline cells KB-V1. Potency, µM (top dose mostly 46.1 µM), usual class: cytotoxic. 400,000 tested, 3.4% active. KB-V1 MDR cells viability, CellTiter-Glo, 72 h; further: nearly all actives have a fitted effect of over 60% in size
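Potencies derive from concentration-effect curves fitted to normalized luminescence (CellTiter-Glo) of KB-V1 cells treated for 72 h at 37 degrees C in phenol-red-free DMEM containing 10% FBS.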
HT1080-NT tox – qHTS for induction of synthetic lethality in tumor cells producing 2HG: qHTS for the HT-1080-NT fibrosarcoma cell line; Potency, µM (highest dose often 46.1 µM), hits mostly cytotoxic; 360,000 tested, 1.6% active; HT-1080-NT fibrosarcoma viability, CellTiter-Glo ATP luminescence, 48 h;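 further: NT is the 2HG producing partner of a matched IDH1 knockdown line; nearly all actives have a fitted effect of over 55% in size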
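HT-1080-NT fibrosarcoma cells (2HG-overproducing), 750 cells/well in RPMI with 5% FBS, dosed after 2 h and incubated 48 h at 37C. CellTiter-Glo luminescence normalized to DMSO and no-cell wells; concentration-response curves fitted and classed.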
HT1080 IDH1KD tx – qHTS for induction of synthetic lethality in tumor cells producing 2HG: qHTS for the HT-1080-IDH1KD cell line | HT-1080 IDH1 knockdown viability, ATP luminescence, 48 h | Potency, µM (doses to about 46.1 µM), actives largely listed as cytotoxic | 360,000 tested, 2% active | AID 686971, 2013
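In this qHTS, HT-1080 cells depleted of IDH1 are exposed for 48 h at 37 °C to compound titrations. Toxicity is scored from CellTiter-Glo luminescence, with DMSO as full viability and medium alone as none.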
SW480 rerep – A quantitative high throughput screen for small molecules that induce DNA re-replication in SW480 colon adenocarcinoma cells. Potency, µM (series often up to 46.1 µM), most hits filed as activators. SW480 DNA re-replication, Hoechst DNA content imaging, 48 h. 340,000 tested, 1.8% active; further: nearly all actives have a fitted effect of over 55% in size
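Treated cells incubate 48 hr (37 C, 5% CO2), are stained 40 min with Hoechst, and nuclear fluorescence is enumerated; a rise in nuclei with high DNA signal marks re-replication.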
Numbers stand for hits; n = inactive; u = inconclusive; x = not tested or not shown; ! = not active in a repeat; [ ] = another dose, or the depositor's remark. The list is not random: actives were taken first. Their share in the collection is about 8%. The call rests on the fitted dose curve; in most records, active means well fitted curve in the direction sought with a large enough effect; inconclusive means small, poorly fitted or top-dose-only effect, or another doubt; inactive means no such curve, though single readings can be large; an effect the other way counts as inactive or inconclusive.

SMILES	MCF10A rerep	KB-3-1 tox	KB-V1 MDR tox	HT1080-NT tox	HT1080 IDH1KD tx	SW480 rerep
COc1ccc(C2c3c(ncn(CCN4CCOCC4)c3=N)Oc3ccc4ccccc4c32)cc1OC (configuration not stated)	u	u	23.1µM	u	15.8µM!	u
Cc1cccc(C)c1OC(=O)CSc1nnc(-c2cccs2)o1	x	n	n	x	x	x
NS(=O)(=O)c1ccc(N2N=C(c3ccccc3)CC2c2ccccc2Br)cc1 (configuration not stated)	u	n	n	u	n	12µM
O=C(Nc1ccccn1)c1ccc(Cl)c([N+](=O)[O-])c1	u	n	n	n	n	n
CCN1CCN(C(c2ccccc2)c2nnnn2C(C)(C)C)CC1 (configuration not stated)	x	n	n	n	n	x
COc1ccc(-c2cc(C(F)(F)F)nc(S(=O)(=O)CCCC(=O)Nc3cccnc3Cl)n2)cc1OC	11.6µM	n	n	u	10.3µM	n
CCn1c(SCc2nc3ccccc3c(=O)[nH]2)nc2ccccc2c1=O	n	n	n	u	u	n
CC1CCCC(NC(=S)NC(=O)c2ccccc2Br)C1C (configuration not stated)	u	25.9µM	16.4µM	n	n	u
CCOc1ccc2c3c(c(=O)oc2c1OCC)CCCC3	u	n	7.3µM	n	n[9.24 µM]	n
O=C(NCc1cccs1)c1ccc2sc(C3=C[C@@H](O)[C@@H](O)[C@@H](CO)O3)nc2c1	x	n	n	n	n	x
COc1cc(OC)c(NC(=O)CCn2cccn2)cc1Cl	x	n	n	x	x	x
Cc1nc2cc(-c3sccc3-n3cccc3)nn2c(C)c1C	u	n	16.4µM	n	n	n
COc1cccc2sc3cc(NCc4ccc(C)o4)ccc3c(=O)c12	20.6µM	n	n	n	n	18.4µM
COc1cc(CN2CCC(C(=O)NC(c3ccc(F)cc3)c3ccc4ccccc4n3)CC2)cc(OC)c1 (configuration not stated)	x	5.2µM	u	2.3µM	3.3µM	x
Cc1cc2c(c(/C=C/C(=O)c3ccccc3)c1)OC1(C=C2)Oc2ccccc2C(=O)N1C (configuration not stated)	5.62µM	16.4µM	u	u	u	3.66µM
CCOC(=O)Cn1c(=O)oc2cc(S(=O)(=O)N3CCN(c4cccc(Cl)c4)CC3)ccc21	x	n	n	x	x	x
CN(C(=O)CSc1ncnc2sccc12)C1CCS(=O)(=O)C1 (configuration not stated)	n	n	u	n	n	u
Cc1cc(N/N=C/c2cccc(Br)c2)nc2ccccc12	n	n	20.6µM	n	n	n
Cc1ccc(Cn2ccc(NC(=O)c3cc(-c4ccc(Cl)cc4)on3)n2)cc1	n	n	n	n	n	n
COc1ccc(NS(=O)(=O)c2ccc(N/N=C(\C)c3ccncc3)c([N+](=O)[O-])c2)cc1	u	u	n	n	u	u
CCOC(=O)c1c(C)oc2ccc(OCc3cc(C(=O)OC)oc3C)cc12	6.5µM	n	n	n	u	n
CC(C)(C)CN1CCN(CCCc2ccccc2)C(CCO)C1 (configuration not stated)	u	n	n	n	n	n[9.22 µM]
Cc1cc(NC(=O)CCN2CCN(C/C=C/c3ccccc3)CC2)ccc1Br	u	u	u	21µM	23µM	u
CN1C(N)=NC(=O)/C1=C/c1ccccc1F	n	n	n	n	n	n
O=C(NCc1ccccc1)C(c1cccs1)N(C(=O)c1csnn1)C1CC1 (configuration not stated)	n	n	18µM	n	n	n
SMILES	MCF10A rerep	KB-3-1 tox	KB-V1 MDR tox	HT1080-NT tox	HT1080 IDH1KD tx	SW480 rerep
C=CCn1c(-c2cccc(Cl)c2)n[nH]c1=S	n	n	n	n	n	n[9.22 µM]
N#C/C(=C\c1ccccc1OCc1ccc(C(=O)O)cc1)C(=O)Nc1ccc(O)cc1	23.1µM	n	n	n	n	n
O=C(Cc1ccc(Cl)cc1)N/N=C/c1ccc(O)c(O)c1	x	u	u	n	n	x
Cc1ccc(S(=O)(=O)Nc2ccccc2O)cc1	x	n	n	n	n	x
Cc1cc(C)nc(-n2nc(C)c3c2N(Cc2ccccc2F)C(=O)CC3c2ccc(Cl)cc2)n1 (configuration not stated)	x	n	n	x	x	x
Clc1ccc(N2N=C(c3cccs3)CC2c2ccco2)cc1 (configuration not stated)	4.61µM	n	n	n	n	u
O=C(CCN1CCCCC1)c1ccc2c(c1)OCO2	u	u	n	n	n	n[9.22 µM]
Cc1ccc(S(=O)(=O)c2nnn(CC(=O)Nc3ccccc3C)c2N)cc1C	x	n	n	x	x	x
CC1CN(C(=O)CCC(=O)NCc2cccs2)c2cc(Cl)ccc2O1 (configuration not stated)	x	n	n	x	x	x
COc1cc(CNc2nc(C)c([N+](=O)[O-])c(C)c2C#N)cc(OC)c1	n	u	7.31µM	n	n	n
CCNC(=O)COC(=O)c1cc(=O)[nH]c2ccccc12	n	n	n	n	n	n
Fc1ccc(C2NC(=S)NC3=C2N2CCC3CC2)cc1 (configuration not stated)	13µM	n	n	n	n	n
COc1cccc(NC(=O)CN(C)C(=O)c2ccccc2-c2nc3ccccc3s2)c1	u	n	18.4µM	n	n	n
CC(=O)Oc1c(S(=O)(=O)c2ccc(C)cc2)c(C)nn1C(C)(C)C	u	u	u	n	n	u
Cc1ccccc1NC(=O)c1c(C)oc2ccc(O)c(CN3CCN(C)CC3)c12	x	n	n	x	x	x
O=C(N/N=C/c1cccc(Oc2ccccc2)c1)c1cccc(Br)c1	u	n	n	n	n	u
CC(=O)Nc1cccc(-c2cccc3nccn23)c1	x	n	n	n	n	x
CCOC(=O)N1CCN(C(=O)/C(=C/c2ccccc2OC)NC(=O)c2ccccc2)CC1	n	n	7.31µM	n	n	n
C#CCNC(=O)C1=C[C@H](c2ccc(C(F)(F)F)cc2)C[C@H](OCc2ccc(CO)cc2)O1	4.1µM	n	n	n	n	u
COc1cc(CNc2ccc(N3CCCC3)cc2)cc(Cl)c1OC	23µM	12µM	u	16µM	u	u
Cc1ccc2cc(CN(Cc3ccco3)C(=S)NCC3CCCO3)c(=O)[nH]c2c1C (configuration not stated)	u	n	4.11µM	n	n	n
Cc1ccc(S(=O)(=O)Nc2ccc(Cl)cc2O)cc1	x	u	20.6µM	u	u	x

From PubChem BioAssay
